{
  "source": "the supplement of paper PMC8728848",
  "assay_in_all_cases": "glycan array binding signal (z-score within array); higher = stronger binding",
  "settings_in_all_cases": "glycan notation: IUPAC condensed, linker removed; mutation: A146Q",
  "key": {"[1]": {"target": "Fuc(a1-2)Gal(b1-4)GlcNAc", "how_it_was_run": "(§1)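 The Consortium for Functional Glycomics database supplied 3228 glycan arrays, of which those lacking an available protein sequence were dropped. The binding signal, a within-array Z-score, was averaged across arrays of the same protein sequence and across linkers. Negative scores can be read as non-binding.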"}, "[2]": {"target": "Fuc(a1-2)[Gal(a1-3)]Gal(b1-3)GlcNAc", "how_it_was_run": "as §1"}, "[3]": {"target": "Fuc(a1-2)[Gal(a1-3)]Gal(b1-3)GlcNAc(b1-2)Man(a1-3)[Fuc(a1-2)[Gal(a1-3)]Gal(b1-3)GlcNAc(b1-2)Man(a1-6)]Man(b1-4)GlcNAc(b1-4)GlcNAc", "how_it_was_run": "as §1"}, "[4]": {"target": "Fuc(a1-2)[Gal(a1-3)]Gal(b1-4)Glc", "how_it_was_run": "as §1"}, "[5]": {"target": "Fuc(a1-2)[Gal(a1-3)]Gal(b1-4)GlcNAc", "how_it_was_run": "as §1"}, "[6]": {"target": "Fuc(a1-2)[Gal(a1-3)]Gal(b1-4)GlcNAc(b1-2)Man(a1-3)[Fuc(a1-2)[Gal(a1-3)]Gal(b1-4)GlcNAc(b1-2)Man(a1-6)]Man(b1-4)GlcNAc(b1-4)GlcNAc", "how_it_was_run": "as §1"}, "[7]": {"target": "Fuc(a1-2)[GalNAc(a1-3)]Gal(b1-3)GalNAc(a1-3)[Fuc(a1-2)]Gal(b1-4)GlcNAc", "how_it_was_run": "as §1"}, "[8]": {"target": "Fuc(a1-4)GlcNAc", "how_it_was_run": "as §1"}, "[9]": {"target": "Gal(a1-3)Gal(b1-3)GlcNAc", "how_it_was_run": "as §1"}, "[10]": {"target": "Gal(a1-6)Glc", "how_it_was_run": "as §1"}, "[11]": {"target": "Gal(b1-3)Gal(b1-4)GlcNAc(b1-2)Man(a1-3)[Gal(b1-3)Gal(b1-4)GlcNAc(b1-2)Man(a1-6)]Man(b1-4)GlcNAc(b1-4)GlcNAc", "how_it_was_run": "as §1"}, "[12]": {"target": "Gal(b1-4)GlcNAc", "how_it_was_run": "as §1"}, "[13]": {"target": "Gal(b1-4)GlcNAc(b1-2)Man(a1-3)Man(b1-4)GlcNAc(b1-4)GlcNAc", "how_it_was_run": "as §1"}, "[14]": {"target": "Gal(b1-4)GlcNAc(b1-2)Man(a1-3)[Man(a1-6)]Man(b1-4)GlcNAc(b1-4)GlcNAc", "how_it_was_run": "as §1"}, "[15]": {"target": "Gal(b1-4)GlcNAc(b1-3)Gal(b1-4)GlcNAc(b1-3)Gal(b1-4)GlcNAc", "how_it_was_run": "as §1"}, "[16]": {"target": "Gal(b1-4)GlcNAc(b1-3)GalNAc", "how_it_was_run": "as §1"}, "[17]": {"target": "Gal(b1-4)GlcNAc(b1-3)[GlcNAc(b1-6)]Gal(b1-4)GlcNAc", "how_it_was_run": "as §1"}, "[18]": {"target": "Gal3S(b1-4)GlcNAc6S", "how_it_was_run": "as §1"}, "[19]": {"target": "Gal6S(b1-4)GlcNAc6S", "how_it_was_run": "as §1"}, "[20]": {"target": "GlcNAc(a1-4)Gal(b1-4)GlcNAc(b1-3)Gal(b1-4)GlcNAc(b1-3)Gal(b1-4)GlcNAc", "how_it_was_run": "as §1"}, "[21]": {"target": "GlcNAc(b1-4)GlcNAc", "how_it_was_run": "as §1"}, "[22]": {"target": "Kdn(a2-3)Gal(b1-4)[Fuc(a1-3)]GlcNAc", "how_it_was_run": "as §1"}, "[23]": {"target": "Man(a1-2)Man(a1-2)Man(a1-3)Man", "how_it_was_run": "as §1"}, "[24]": {"target": "Man(a1-2)Man(a1-2)Man(a1-6)[Man(a1-3)]Man", "how_it_was_run": "as §1"}, "[25]": {"target": "Man(a1-2)Man(a1-3)Man", "how_it_was_run": "as §1"}, "[26]": {"target": "Man(a1-2)Man(a1-3)[Man(a1-2)Man(a1-6)]Man(a1-6)[Man(a1-2)Man(a1-2)Man(a1-3)]Man(b1-4)GlcNAc(b1-4)GlcNAc", "how_it_was_run": "as §1"}, "[27]": {"target": "Neu5Ac(a2-3)Gal(b1-3)[Fuc(a1-4)]GlcNAc(b1-3)Gal(b1-4)[Fuc(a1-3)]GlcNAc", "how_it_was_run": "as §1"}, "[28]": {"target": "Neu5Ac(a2-3)Gal(b1-4)[Fuc(a1-3)]GlcNAc6S", "how_it_was_run": "as §1"}, "[29]": {"target": "Neu5Ac(a2-6)Gal(b1-4)GlcNAc(b1-2)Man(a1-6)[Man(a1-3)]Man(b1-4)GlcNAc(b1-4)GlcNAc", "how_it_was_run": "as §1"}, "[30]": {"target": "Neu5Ac(a2-6)Gal(b1-4)GlcNAc(b1-3)Gal(b1-4)GlcNAc(b1-3)Gal(b1-4)GlcNAc", "how_it_was_run": "as §1"}},
  "note": "This excerpt belongs to a sample that is enriched for the strongest signals.",
  "data": [
    {"binder": "Gal 3 (Homo sapiens), P17931 (protein) MADNFSLHDALSGSGNPNPQGWPGAWGNQPAGAGGYPGASYPGAYPGQAPPGAYPGQAPPGAYHGAPGAYPGAPAPGVYPGPPSGPGAYPSSGQPSAPGAYPATGPYGAPAGPLIVPYNLPLPGGVVPRMLITILGTVKPNANRIQLDFQRGNDVAFHFNPRFNENNRRVIVCNTKLDNNWGREERQSVFPFESGKPFKIQVLVEPDHFKVAVNDAHLLQYNHRVKKLNEISKLGISGDIDLTSASYTMI", "values": [
      {"measurement": "glycan array binding signal (z-score)", "setting": "[1]", "result": 0.166},
      {"measurement": "glycan array binding signal (z-score)", "setting": "[2]", "result": 3.36},
      {"measurement": "glycan array binding signal (z-score)", "setting": "[3]", "result": 9.93},
      {"measurement": "glycan array binding signal (z-score)", "setting": "[4]", "result": 2.81},
      {"measurement": "glycan array binding signal (z-score)", "setting": "[5]", "result": 3.94},
      {"measurement": "glycan array binding signal (z-score)", "setting": "[6]", "result": 10.3},
      {"measurement": "glycan array binding signal (z-score)", "setting": "[7]", "result": -0.199},
      {"measurement": "glycan array binding signal (z-score)", "setting": "[8]", "result": -0.12},
      {"measurement": "glycan array binding signal (z-score)", "setting": "[9]", "result": -0.087},
      {"measurement": "glycan array binding signal (z-score)", "setting": "[10]", "result": -0.188},
      {"measurement": "glycan array binding signal (z-score)", "setting": "[11]", "result": 10.2},
      {"measurement": "glycan array binding signal (z-score)", "setting": "[12]", "result": -0.196},
      {"measurement": "glycan array binding signal (z-score)", "setting": "[13]", "result": -0.083},
      {"measurement": "glycan array binding signal (z-score)", "setting": "[14]", "result": -0.181},
      {"measurement": "glycan array binding signal (z-score)", "setting": "[15]", "result": 3.5},
      {"measurement": "glycan array binding signal (z-score)", "setting": "[16]", "result": -0.187},
      {"measurement": "glycan array binding signal (z-score)", "setting": "[17]", "result": 0.13},
      {"measurement": "glycan array binding signal (z-score)", "setting": "[18]", "result": 0.851},
      {"measurement": "glycan array binding signal (z-score)", "setting": "[19]", "result": -0.192},
      {"measurement": "glycan array binding signal (z-score)", "setting": "[20]", "result": 2.23},
      {"measurement": "glycan array binding signal (z-score)", "setting": "[21]", "result": -0.132},
      {"measurement": "glycan array binding signal (z-score)", "setting": "[22]", "result": -0.201},
      {"measurement": "glycan array binding signal (z-score)", "setting": "[23]", "result": -0.186},
      {"measurement": "glycan array binding signal (z-score)", "setting": "[24]", "result": -0.177},
      {"measurement": "glycan array binding signal (z-score)", "setting": "[25]", "result": -0.199},
      {"measurement": "glycan array binding signal (z-score)", "setting": "[26]", "result": -0.15},
      {"measurement": "glycan array binding signal (z-score)", "setting": "[27]", "result": -0.2},
      {"measurement": "glycan array binding signal (z-score)", "setting": "[28]", "result": -0.188},
      {"measurement": "glycan array binding signal (z-score)", "setting": "[29]", "result": -0.197},
      {"measurement": "glycan array binding signal (z-score)", "setting": "[30]", "result": 1.65}
    ]}
  ]
}
